Test results from ChEMBL document CHEMBL1157539, “Thousands of chemical starting points for antimalarial lead identification” (Nature, 2010).

What was measured:
Type in all cases: functional
[1] = system: Plasmodium falciparum; assay: GSK_TCMDC: Inhibition of Plasmodium falciparum 3D7 in whole red blood cells, using parasite LDH activity as an index of growth. Test compounds present at 2uM
[2] = system: Plasmodium falciparum; assay: GSK_TCMDC: Inhibition of Plasmodium falciparum Dd2 in whole red blood cells, using parasite LDH activity as an index of growth. Test compounds present at 2uM
[3] = system: HepG2; assay: GSK_TCMDC: Percent inhibition of human HepG2 cell line. Test compounds present at 10uM.

Row | Compound | Inhibition [1] | Inhibition [2] | Inhibition [3]
1 | CS(=O)(=O)Nc1ccc(-c2ccc3ccnc(N)c3c2)cc1.O=C(O)C(F)(F)F | 85% | 75% | 31%
2 | Clc1ccc(-c2cnc3ccc(NCCc4cccnc4)nn23)cc1 | 97% | 32% | 34%
3 | COc1c(CCNCCCCNCCc2cc(Cl)c3ccccc3c2OC)cc(Cl)c2ccccc12.CS(=O)(=O)O | 99% | 100% | 99%
4 | Cc1ccccc1C1CCN(C2CCC(NC(=O)/C=C/c3ccc(C(F)(F)F)cc3F)CC2)CC1 (configuration not stated) | 99% | 58% | 72%
5 | O=C(NCCCCN1CCC(c2ccc3c(c2OCCCO)CCCC3)CC1)c1ccc(-c2ccc(C(F)(F)F)cc2)cc1 | 83% | 53% | 98%
6 | O=C(NC1CCN(Cc2ccccc2)CC1)c1ccc2c(=O)n(Cc3ccc(Cl)cc3)c(=S)[nH]c2c1 | 100% | 100% | 16%
7 | Cc1nc2ccc3ccc(CNc4ccc(C(=O)CC(CCC(=O)O)C(=O)O)cc4)cc3c2c(=O)[nH]1.[Cl-].[Na+] (configuration not stated) | 95% | 96% | 51%
8 | O=C(N[C@H]1CCN(Cc2ccc(OCCCN3CCCCC3)cc2)C1)c1cc(Cl)cc(Cl)c1 | 99% | 35% | 13%
9 | Cc1[nH]c(C)c(Cc2ccc(Oc3ccc(OC(F)(F)F)cc3)cc2)c(=O)c1Br | 96% | 87% | 29%
10 | Cc1cc(OC(C)C(=O)N2CCc3ccccc32)ccc1Cl (configuration not stated) | 89% | 54% | 20%
11 | Cc1cc(NCCC(=O)Nc2ccccc2)nc(NCCc2cccnc2)n1.O=C(O)C(F)(F)F | 84% | 4% | 0%
12 | Cc1ccc(F)c(OCC2CCN(c3ccc(C(=O)NC4CC4)cn3)CC2)c1 | 94% | 95% | 4%
13 | FC(F)(F)c1cccnc1N1CCC(Nc2nc3cc(Cl)ccc3[nH]2)CC1 | 93% | 39% | 32%
14 | NC(=O)c1cnc2ccc(-c3cncs3)cc2c1Nc1ccc(F)c(Cl)c1 | 97% | 99% | 3%
15 | CCc1nc(N)nc(N)c1-c1ccc(F)cc1 | 96% | 0% | 52%
16 | COc1cccc(CN2CCC(C(=O)Nc3ccc(-c4nc5ccccc5[nH]4)cc3)CC2)c1 | 100% | 84% | 9%
17 | CC(C)(C)c1nn(-c2ccccc2)c2[nH]c(=O)c(CNCc3ccc4c(c3)OCO4)cc12 | 92% | 32% | 1%
18 | c1ccc(-c2cccnn2)cc1 | 98% | 6% | 0%
19 | COc1ccc(C2CC(c3cccs3)=NN2C(=O)COc2cccc3c2CCCC3O)cc1OC (configuration not stated) | 93% | 62% | 5%
